Data: the supplement of paper PMC10681739

The sequences below were run against T1, ETS1 (UniProt P14921) (assay: ETS1 binding intensity (PBM fluorescence) in presence of RUNX1, normalised to ETS1-only experiment (arbitrary fluorescence units); higher = stronger binding). Conditions: ETS1 concentration 1 nM; RUNX1 concentration 25 nM.
T1 sequence: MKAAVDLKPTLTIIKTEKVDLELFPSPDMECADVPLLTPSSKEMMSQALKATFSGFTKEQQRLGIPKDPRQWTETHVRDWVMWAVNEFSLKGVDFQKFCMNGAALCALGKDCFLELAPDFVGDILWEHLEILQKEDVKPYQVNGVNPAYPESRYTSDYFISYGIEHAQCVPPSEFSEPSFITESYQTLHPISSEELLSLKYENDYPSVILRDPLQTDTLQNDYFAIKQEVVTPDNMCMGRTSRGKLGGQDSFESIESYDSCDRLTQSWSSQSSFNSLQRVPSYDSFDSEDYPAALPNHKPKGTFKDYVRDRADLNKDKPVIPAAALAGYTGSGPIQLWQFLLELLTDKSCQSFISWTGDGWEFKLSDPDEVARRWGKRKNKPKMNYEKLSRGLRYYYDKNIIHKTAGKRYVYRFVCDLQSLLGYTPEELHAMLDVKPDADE
Experimental: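 Cooperative genomic-context PBM: 36-bp genomic probes with neighbouring ETS1 and RUNX1 sites, double-stranded on Agilent 4x180k arrays. Full-length recombinant human ETS1 (1 nM) was incubated alone or with RUNX1 (25 nM) and detected with anti-ETS1 antibody plus Alexa488 secondary. Value is the median fluorescence intensity over 4 replicate spots; the ETS1+RUNX1 data were normalised to the ETS1-only data using probes without RUNX1 sites. The 36-bp variable region sits on the array probe with constant linker/primer flanks that are not printed.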

Row | Sequence | ETS1 binding intensity
1 | CAGATTCCCGGAAAGGGGGACATGTAGCCGCAAAAG | 1990
2 | GGCGGCTTCCGGGATCTGCCTGGCGGTTGCTTTGTC | 525
3 | GCGGAGGGAAGCGGAAATACTTGCGGTGGGGGCGAC | 19400
4 | AGTCAGCAGAGAGGAAGTGGTTAGTCCTGCCTTGAA | 4900
5 | TGGTTAAGCAGTGCAGGATGTGGGCTGCACTGCTAA | 3930
6 | GACCTGGGTTTCCTGTCTGTACATCGCGGTTCCTAC | 1260
7 | CCTTTCCGCGAGACCTTCCGCGGTTATCCAGCGAGT | 481
8 | GACATCTTCCGGTTGCTACAGGTTACGGCGGTTGCT | 2640
9 | CCAGCCACTTCCGCTCGTCCGCCTAATACCGCGCCT | 2430
10 | CAGCTCTCTCGCTTCCTGTGGTGTAAACATGAAGCA | 1400
11 | ACACAGGAAGCAAAAGTTAAGCTATAAAACCCGCAA | 765
12 | ACCTTCGCCGGATGCTGTGGCTGAAACCACAGCATT | 13300
13 | AGCCACATCCTGGACAAAAGCTGTGGTCTAGTAACC | 556
14 | TGGATGGCAAGCAACGGAAACCGCAAACAGGGCTGT | 6230
15 | TAGTCCGCTACAGGAAGGTGGTCATCCTCGGATACC | 1170
16 | CTGAAAAACCGGAAGTGGGTGGTTTGAAACGTAAAT | 20800
17 | ACCCCAGGTACCGGAAGACCACAATTCCCAGGAGTC | 3710
18 | AGAGGCAGCTTCCGGAGACTGCTCTGTGGCCAGTTT | 1070
19 | TGGGACGAGTGGGCGGAAACAGCCGCAGGTCTCTCT | 2750
20 | ATGAACCACTTCCTGTGTGTTCCCACAGAGGTCAGG | 4320

Row | Sequence | ETS1 binding intensity
21 | CTCGGCGCGACGGATATTCCCGTGACCGCCGGGTTC | 920
22 | TCCGGAAGTGGCACTGATGGGCGCCTGCGGCGGGGG | 5500
23 | TACAGCCAGGAAATGGGGAGGGTGCTGCGGGCGGCA | 1680
24 | CTTTCGCTTCCTTTCCCCGCCTCTTAGTCCCGCAGA | 363
25 | TTGGTGACCTCTTCCTGTCCGCTGTGGTGTTGTTAC | 1240
26 | CTGGGGCTGAGGGAGGGATGTGGTGGGGCCCAGGCT | 521
27 | GTGGCTATGGGAAGTGGGGTGCGGTTTCTGCCGGGG | 3070
28 | CCTTTACGTTTTCCTGTTGCGGGTTCTATCGCTCTG | 592
29 | TCCAGTGCCGCCGCCGGAAAACCGCAGCGGCGGCGG | 4530
30 | AGCTCTGCCAGGAAGTGAGAACCACAGGCCTCCCCT | 3140
31 | TAAAGCGGAAGGGGCCGGCTCTGCGGCCTGGCCGCT | 770
32 | CCCTACTCAGGAGGATGTGGTTGGAGAACCCGCTGA | 2260
33 | TGCAGCCTATTTCCTCTAACCCGCAGATCCACTATG | 728
34 | ACAGGAAGTGTCTCTATAGAAACCAAACCACAGAAA | 7500
35 | AACTGCCTGGTGGCCGGAAACCGCTGGAGGGAGGGC | 10100
36 | CACTTCCCCCAGCCTCTCTTTTTAATACCACAATAG | 876
37 | TTCTATCCTGCCTTGCATGTCTTTAACCACACTGAG | 489
38 | CAGAGGAGGAAGAGGAAGCCACAGCGATAGGGTCAC | 520
39 | GGGGACCGGAAAGGGAGGGGTGGGCCGCAGGCGCCG | 680
40 | CACCCAGTTTGAACTTCCTGGCGGTTTTGTTTACAC | 853
